PubChem BioAssay (NCATS)
Results filed as inconclusive are left out. Calls of active or inactive are those of the source. The call rests on the fitted dose curve; in most records, active means well fitted curve in the direction sought with a large enough effect; inconclusive means small, poorly fitted or top-dose-only effect, or another doubt; inactive means no such curve, though single readings can be large; an effect the other way counts as inactive or inconclusive.

Tests used:
[1] = tested on: Zika virus NS2B-NS3 protease (linked construct); test: Primary screen NINDS Rhodamine qHTS for Zika virus inhibitors (AID 1347160); further: nearly all actives have a fitted effect of over 55% in size; further: potency means the concentration at half of the fitted maximal effect
Summary of the method: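 Single-chain NS2B-NS3 protease, 25 nM, pH 8.0; compounds preincubated 15 min. Activity: Rhodamine110 release from 1.5 microM substrate over 15 min, room temperature, data fitted to 4-parameter Hill.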

[2] = target: Calcium and integrin-binding protein 1 (Homo sapiens) (UniProt Q99828); test: Primary qHTS for Identification of Calcium Integrin Binding Protein 1 (CIB1) Competitor (AID 1508620);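 further: GST tagged CIB1 binding a fluorescein labelled alphaIIb integrin peptide tracer; top concentration of the series differs between compounds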
Chain of Calcium and integrin-binding protein 1 (Homo sapiens) (Q99828 whole entry, looked up): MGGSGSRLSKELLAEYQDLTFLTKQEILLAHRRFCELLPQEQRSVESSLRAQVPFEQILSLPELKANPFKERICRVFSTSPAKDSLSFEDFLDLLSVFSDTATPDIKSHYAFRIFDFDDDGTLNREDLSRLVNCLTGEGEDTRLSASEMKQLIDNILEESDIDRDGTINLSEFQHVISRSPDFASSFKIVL
Summary of the method: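 Fluorescence polarization competition: CIB1-GST (1 uM final) preincubated with compound 15 min at room temperature, then FITC-labeled alphaIIb peptide (100 nM final) added for another 15 min. Polarization read at Ex 480/Em 540.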

[3] = target: Glutathione peroxidase 1 (Homo sapiens) (UniProt P07203); test: Primary qHTS Assay for Inhibitors of Recombinant Selenoprotein Glutathione Peroxidase 1 (GPX1) (AID 1845191); further: nearly all actives have a fitted effect of over 65% in size
Chain of Glutathione peroxidase 1 (Homo sapiens) (P07203 whole entry, looked up): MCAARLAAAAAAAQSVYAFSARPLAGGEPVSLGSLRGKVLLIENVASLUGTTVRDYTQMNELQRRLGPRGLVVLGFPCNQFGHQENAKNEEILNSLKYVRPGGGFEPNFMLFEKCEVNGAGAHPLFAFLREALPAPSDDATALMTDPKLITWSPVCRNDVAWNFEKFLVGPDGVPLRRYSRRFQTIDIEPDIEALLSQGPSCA
Summary of the method: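 GPX1 10 nM, GR 100 nM, GSH 1 mM, NADPH 0.5 mM, CHP 0.5 mM (final). 30-min cpd preincubation, RT. Ex340/Em450 read t=0, t=15 min.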

[4] = target: Luciferin 4-monooxygenase (Photinus pyralis) (UniProt P08659); test: Primary firefly luciferase (FLuc) qHTS assay for identification of artifact compounds. (AID 1845220); further: nearly all actives have a fitted effect of over 60% in size; further: potency means the concentration at half of the fitted maximal effect
Summary of the method: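 Reaction readout was CCD-imaged luminescence, taken 5 min after adding 10 nM purified firefly enzyme to compound-treated wells holding 10 uM luciferin and ATP in pH 7.6 buffer.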

[5] = Primary fluorescence-based thiol-reactive (MSTI) qHTS assay for identification of artifact compounds. (AID 1845221); further: nearly all actives have a fitted effect of over 65% in size; further: potency means the concentration at half of the fitted maximal effect
Summary of the method: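 MSTI probe at 4 uM final in 2% DMSO/PBS pH 7.4; compounds, 1 h at room temperature in dark. Fluorescence Ex/Em 525/598 nm, normalised to Acetyl-MSTI and MSTI, fitted to 4-parameter Hill.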

[6] = Primary redox qHTS assay for identification of artifact compounds. (AID 1845223)
Summary of the method: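 Redox-cycling detection via DTT (250 uM final) oxidation coupled to Amplex Red (25 uM)/HRP (250 mU/mL) in HBSS. 15 min preincubation plus 30 min after DTT, room temperature. Ex/Em 525/598 nm; 4-parameter Hill fit against DMSO and 10 uM DA3003.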

C33A = test: Primary qHTS to identify gynecologic anti-cancer compounds using libraries of approved drugs and bioactive compounds (AID 1345084); settings: Gynecologic cancer cell panel viability, ATPlite luminescence, 48 h; series mostly up to 57.5 µM; further: nearly all actives have a fitted effect of over 55% in size; further: potency means the concentration at half of the fitted maximal effect
Summary of the method: (§1)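 Cells, 1,000 per well, plated 16 h, then exposed 48 h at 37 C to compounds. Viability by ATPlite luminescence after 15 min at room temperature.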

CAOV3 = test: as above; settings: Gynecologic cancer cell panel viability, ATPlite luminescence, 48 h; series mostly up to 57.5 µM
Summary of the method: as §1

CASKI = test: as above; settings: Gynecologic cancer cell panel viability, ATPlite luminescence, 48 h; series mostly up to 57.5 µM
Summary of the method: as §1

Es-2 = test: as above; settings: Gynecologic cancer cell panel viability, ATPlite luminescence, 48 h; series mostly up to 57.5 µM
Summary of the method: as §1

HeLa = test: as above; settings: Gynecologic cancer cell panel viability, ATPlite luminescence, 48 h; series mostly up to 57.5 µM
Summary of the method: as §1

Hek293T = test: as above; settings: Gynecologic cancer cell panel viability, ATPlite luminescence, 48 h, control line for the selectivity index; series mostly up to 57.5 µM
Summary of the method: as §1

JEG-3 = test: as above; settings: Gynecologic cancer cell panel viability, ATPlite luminescence, 48 h; series mostly up to 57.5 µM
Summary of the method: as §1

OV90 = test: as above; settings: Gynecologic cancer cell panel viability, ATPlite luminescence, 48 h; series mostly up to 57.5 µM
Summary of the method: as §1

Tov-21-G = test: as above; settings: Gynecologic cancer cell panel viability, ATPlite luminescence, 48 h; series mostly up to 57.5 µM
Summary of the method: as §1

Tov112D = test: as above; settings: Gynecologic cancer cell panel viability, ATPlite luminescence, 48 h; series mostly up to 57.5 µM
Summary of the method: as §1

[7] = Primary qHTS for inhibitors of nuclear receptor binding SET domain protein 2 (NSD2) in an isogenic RCH-ACV NSD2 p.E1099K mutant (9B) (AID 1645876); further: nearly all actives have a fitted effect of over 70% in size; further: potency means the concentration at half of the fitted maximal effect
[8] = Primary qHTS for inhibitors of nuclear receptor binding SET domain protein 2 (NSD2) in an RCH-ACV wild type WT cells (2C) (AID 1645877); further: nearly all actives have a fitted effect of over 70% in size; further: potency means the concentration at half of the fitted maximal effect
[9] = target: Phospholipid hydroperoxide glutathione peroxidase GPX4 (Homo sapiens) (UniProt P36969); test: Primary qHTS Assay for Inhibitors of Recombinant Selenoprotein Glutathione Peroxidase 4 (GPX4) (AID 1845192); settings: outcome: dose series up to 50 µM unless noted; further: nearly all actives have a fitted effect of over 65% in size
Chain of Phospholipid hydroperoxide glutathione peroxidase GPX4 (Homo sapiens) (P36969 whole entry, looked up): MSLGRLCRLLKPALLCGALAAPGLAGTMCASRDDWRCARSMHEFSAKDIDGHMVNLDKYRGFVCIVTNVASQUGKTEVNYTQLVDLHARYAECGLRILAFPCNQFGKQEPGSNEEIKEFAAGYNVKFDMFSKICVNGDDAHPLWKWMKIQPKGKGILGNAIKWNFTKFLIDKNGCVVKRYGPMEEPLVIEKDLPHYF
Summary of the method: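 qHTS, GR-coupled: GPX4 200 nM + cpd 30 min RT → GSH 1 mM, NADPH 0.5 mM, GR 100 nM → CHP 0.5 mM start; fluor 340/450 at t0 and t15 min; no-enzyme wells as control.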

[10] = tested on: Nanoluciferase (engineered Oplophorus gracilirostris luciferase); test: Primary Nanoluciferase (NLuc) qHTS assay for identification of artifact compounds. (AID 1845222); further: potency means the concentration at half of the fitted maximal effect
Summary of the method: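 Concentration-response data were obtained by luminescence after 5 min with Nano-Glo substrate at 1:100. The enzyme was diluted S16 NLuc-expressing cell medium, preincubated with compound for 15 min at RT. Curves were fitted with a 4-parameter Hill model.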

Measured: Potency

Cc1ccn(-c2cc(Cl)ccc2[C@@H](Oc2cc(-c3ccc(C[C@H](N)C(=O)O)cc3)nc(N)n2)C(F)(F)F)n1
inactive: [2] | [3] | [4] | [5] | [6] | C33A | CAOV3 | CASKI | Es-2 | HeLa | Hek293T | JEG-3 | OV90 | Tov-21-G | Tov112D
active: [1] 22.4 µM

Cc1cc(N=Nc2ccc(S(=O)(=O)Nc3ccccn3)cc2)c(N)cc1O
active: [7] 8.17 µM | [8] 5.78 µM | [5] 0.597 µM | HeLa 4.47 µM
inactive: [1] | [3] | [6] | C33A | JEG-3

CNCc1ccc(C)c(NC(=O)c2ccc(Nc3nc(-c4ccccc4)c4ccccc4n3)cc2)c1
active: [7] 7.42 µM | [8] 7.42 µM
inactive: [1] | [2] | [3] | [9] | [4] | [5] | [10] | [6] | C33A | CASKI | Es-2 | HeLa | Hek293T | JEG-3 | OV90 | Tov-21-G | Tov112D

Cc1nc(C)c2c(n1)N(Cc1ccc(-c3ccccc3-c3nn[nH]n3)cc1)C(=O)CC2
inactive: [1] | [2] | [7] | [8] | [3] | [9] | [4] | [5] | [6] | C33A | CAOV3 | CASKI | Es-2 | HeLa | Hek293T | JEG-3 | OV90 | Tov-21-G | Tov112D
active: [10] 21.3 µM

Oc1ccc(Nc2nc(-c3ccc(Cl)cc3)cs2)cc1
inactive: [1] | [2] | [3] | [10] | [6] | CAOV3 | CASKI | Es-2 | Hek293T | JEG-3 | OV90 | Tov-21-G
active: [7] 6.61 µM | [8] 6.61 µM | [4] 4.78 µM | [5] 1.5 µM

Nc1nc(NCC2CCC(CNS(=O)(=O)c3cccc4ccccc34)CC2)nc2ccccc12 (stereo not drawn)
active: [7] 4.09 µM | [8] 2.58 µM
inactive: [1] | [2] | [3] | [9] | [4] | [5] | [10] | [6] | C33A | CASKI | Es-2 | HeLa | Hek293T | JEG-3 | Tov-21-G

O=c1c(-n2ccnn2)c[nH]n1-c1cc(N2CCOCC2)ncn1
inactive: [2] | [3]
active: [7] 20.9 µM | [8] 20.9 µM

N#C[C@@H]1C[C@@H]2C[C@@H]2N1C(=O)[C@@H](N)C12CC3CC(CC(O)(C3)C1)C2
inactive: [1] | [2] | [7] | [8] | [3] | [4] | [5] | [10] | [6] | C33A | CAOV3 | CASKI | Es-2 | HeLa | Hek293T | JEG-3 | OV90 | Tov-21-G | Tov112D

CCS(=O)(=O)N(Cc1cccnc1)c1cccc(-c2ccc(C#N)cc2)c1
active: [7] 16.3 µM | [8] 20.5 µM
inactive: [1] | [2] | [3] | [9] | [4] | [5] | [10] | [6] | C33A | CAOV3 | CASKI | Es-2 | HeLa | Hek293T | JEG-3 | Tov112D

CN(CC(=O)N(Cc1ccc(C2CCCCC2)cc1)c1ccc(C(=O)O)cc1)S(=O)(=O)c1c(F)c(F)c(F)c(F)c1F
active: [1] 2.82 µM | [7] 7.28 µM | [8] 4.59 µM | CAOV3 25.1 µM | JEG-3 25.1 µM
inactive: [2] | [3] | [9] | [4] | [5] | [10] | [6] | Es-2

C=C1C(=O)O[C@@H]2CC(C)=C([C@@H](C)CCCO)[C@@H](OC(=O)C(C)C)[C@H]12
inactive: [1] | [2] | [3] | [9] | [4] | [10] | C33A | CAOV3 | Es-2 | HeLa | JEG-3 | OV90
active: [7] 14.2 µM | [8] 14.2 µM | [5] 14.7 µM

C=C1[C@@H](C)[C@H]2[C@H](Cc3c[nH]c4ccccc34)NC(=O)[C@]23C(=O)/C=C/C(=O)[C@H](O)/C(C)=C\[C@@H](C)C/C=C/[C@H]3[C@@H]1O
active: [7] 3.99 µM | [8] 0.796 µM
inactive: [2] | [3] | [9] | [4] | [5] | [10] | [6] | C33A | CAOV3 | CASKI | Es-2 | Hek293T | JEG-3 | OV90 | Tov112D
